# PKA-R2B activ: PKA-R2B complex activation; AID 504700; activation, % at 11.4 µM; 340,000 tested, 0.079% active; P22694+P31323; PKA-R2B holoenzyme dissociation, Cy5-IP20 fluorescence polarization; R2B truncated from residue 108, S112A mutant; 0% DMSO only, 100% 113 µM cGMP;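 active = activation above a cutoff set at the mean over all compounds plus 3 SD, cut at about 18% in these data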;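 note: higher means more holoenzyme dissociation and a rise in polarization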
# Target sequence (P31323 whole entry, looked up, other chains not shown, the tested form may be a part): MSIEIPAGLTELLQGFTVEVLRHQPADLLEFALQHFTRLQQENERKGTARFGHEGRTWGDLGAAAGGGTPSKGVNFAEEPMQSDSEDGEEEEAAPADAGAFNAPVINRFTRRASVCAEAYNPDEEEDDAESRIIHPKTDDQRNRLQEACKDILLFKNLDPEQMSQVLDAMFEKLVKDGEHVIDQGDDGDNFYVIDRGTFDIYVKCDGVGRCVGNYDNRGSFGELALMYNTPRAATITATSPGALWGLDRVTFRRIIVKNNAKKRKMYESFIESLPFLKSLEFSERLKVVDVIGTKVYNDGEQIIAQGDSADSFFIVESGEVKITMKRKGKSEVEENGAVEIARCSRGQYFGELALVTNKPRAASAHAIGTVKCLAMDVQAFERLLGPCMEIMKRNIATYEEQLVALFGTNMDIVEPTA
# MsrA act: activates bovine MsrA enzyme | purified bovine MsrA, absorbance read-out | activation, % at 10.6 µM | 360,000 tested, 0.3% active | AID 602163; in the data active = activation above about 7.5%;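 note: 0% = vehicle and 100% = reference activator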
# PKA-R1A activ: PKA-R1A complex activation; P00514+P68181; PKA-R1A dissociation, Cy5-IP20 fluorescence polarization; scaled: DMSO 0%, 113 µM cGMP 100%; activation, % at 11.4 µM; 340,000 tested, 0.083% active; AID 504707;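 active = percent activation above the mean of all tested compounds plus 3 SD, cut at about 19% in these data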;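 note: higher means more PKAc released from R1A so a rise in polarization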
# MsrA inh: inhibits bovine methionine sulfoxide reductase A; purified bovine MsrA, absorbance read-out; 360,000 tested, 0.75% active; inhibition, % at 15.5 µM; AID 651718; in the data active = inhibition above about 4.5%;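 note: 0% = vehicle wells with enzyme and 100% = reference inhibitor wells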
# R2B FP artifact: counter-screen for PKA-R2B activators: fluorescence polarization artifacts. 270 tested, 6% active. AID 504796. shares compounds with PKA-R2B activ. FP artifact counterscreen. activation, % at 11.4 µM; in the data active = activation above about 20%;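 note: Cy5 labelled IP20 peptide probe with compound but no PKA protein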
# PKA-R2B act conf: PKA-R2B complex activation, confirmation. shares compounds with PKA-R2B activ. fluorescence polarization. activation, % at 11.4 µM. 270 tested, 9% active. AID 504797; in the data active = activation above about 19%
# Target sequence (P31323 whole entry, looked up): as the sequence (P31323 whole entry, looked up, other chains not shown, the tested form may be a part) above
# R1A FP artifact: fluorescence polarization artifact in PKA-R1A activator counter-screen; Cy5-IP20 peptide alone, fluorescence polarization artifact counterscreen; activation, % at 11.4 µM; 280 tested, 7% active; shares compounds with PKA-R1A activ;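 active = mean activation over triplicate runs exceeds the adjusted cutoff derived for the parent primary screen, cut at about 19% in these data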;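 note: no PKA protein present so any polarization rise reflects compound interference; 0% = tracer peptide mix alone and 100% = mix with added PKA catalytic subunit; higher means stronger polarization artifact and likely false positive in parent screen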
# PKA-R1A act conf: PKA-R1A complex activation, confirmation; activation, % at 11.4 µM; AID 504800; shares compounds with PKA-R1A activ; 280 tested, 9% active; Cy5-IP20 fluorescence polarization, PKA-R1A holoenzyme dissociation;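 active = mean activation over replicate wells exceeds the adjusted hit threshold taken from the earlier primary screen, cut at about 20% in these data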;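 note: 0% = holoenzyme mix with DMSO only and 100% = cGMP-activated control wells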
# * hit, by the source's call; · = not tested or not shown. Hits are enriched below; roughly 1.1% of the tested compounds scored in any of these assays.
SMILES,PKA-R2B activ,MsrA act,PKA-R1A activ,MsrA inh,R2B FP artifact,PKA-R2B act conf,R1A FP artifact,PKA-R1A act conf
C[C@@H]1ON(C)[C@H]2C[C@H]3c4[nH]c5c(-c6ccc(Cl)cc6)cccc5c4CCN3C(=O)[C@@H]12,·,·,·,0,·,·,·,·
O=C(CCN1C(=O)/C(=C\C=C\c2ccccc2)SC1=S)Nc1ccc(C(=O)O)cc1,-1,-4,1,0,·,·,·,·
CC1=C/C(=C(\c2cc(C)c(O)c(Br)c2)c2ccccc2S(=O)(=O)O)C=C(Br)C1=O,40*,-3,34*,1,59*,55*,59*,55*
Cc1[nH]nc(SCC(=O)Nc2cccc(O)c2)c1[N+](=O)[O-],19*,-2,-9,1,2,5,·,·
CN(C)CCCN1C(=O)C(=O)/C(=C(/O)c2ccncc2)C1c1cccc(Br)c1 (centres undefined),-4,-4,-9,2,·,·,·,·
COC(=O)N1C[C@H](OC(=S)Nc2ccc(OC)cc2OC)[C@H]2C[C@@H]1c1ccccc1O2,·,·,·,-1,·,·,·,·
COc1ccc(/C=N/NC2=NS(=O)(=O)c3ccccc32)cc1,23*,-5,4,4,2,3,·,·
CCCCCCCCN1C(=O)[C@@H](CC(=O)N2CCSCC2)C[C@@]2(C(=O)OC)C1=C[C@H](C1CCCC1)O[C@@H]2C,·,·,·,-1,·,·,·,·
COc1ccc(CCNC(=O)c2ccc(Cl)c(S(=O)(=O)N3CCCC3)c2)cc1,8,-2,0,0,·,·,·,·
COc1ccccc1CNC(=O)C(C)NS(=O)(=O)c1ccccc1 (centres undefined),5,1,19*,0,·,·,1,0
CC(C)(C)c1cc(C(=O)O)n(Cc2ccc(Cl)cc2Cl)n1,8,-1,-6,-1,·,·,·,·
Cc1cc(C(=O)c2ccccc2)c(NC(=O)CN2CCOCC2)s1,18*,-1,-15,1,0,0,·,·
COc1ccc(NC(=S)NNc2ccc(S(=O)(=O)Nc3ccccc3C(=O)O)cc2[N+](=O)[O-])cc1,83*,-5,64*,4,50*,46*,50*,52*
O=C(Cc1ccc(Cl)cc1Cl)NC1CCCCCC1,23*,-9,10,0,-4,-1,·,·
COc1ccc(C(=O)NCC2CCN(C(=O)C(=O)c3cccs3)CC2)c(OC)c1,·,·,·,1,·,·,·,·
Cc1ccc(S(=O)(=O)N2CC(CBr)=CCC2c2ccccc2)cc1 (centres undefined),·,·,·,-1,·,·,·,·
O=C(Nc1cc(C(F)(F)F)ccc1N1CCOCC1)c1cccc(S(=O)(=O)N2CCOCC2)c1,4,-3,-2,1,·,·,·,·
O=C(NCc1nc2ccccc2[nH]1)C1=C[C@H](c2ccc(Br)cc2)C[C@H](OCc2ccc(CO)cc2)O1,26*,0,35*,0,27*,22*,27*,27*
Cc1cccc(/C=N/NC(=O)c2cc(Br)ccc2OCc2ccccc2)n1,19*,-2,1,2,8,2,·,·
O=C(COc1ccccc1Cl)NCCc1ccc2c(c1)OCCO2,-10,-5,21*,-1,·,·,-3,4
CCc1nnc(NC(=O)CSc2nnc(C)n2-c2ccc(C)cc2)s1,19*,-12,-1,-1,4,1,·,·
CCN1C/C(=C/c2cccc([N+](=O)[O-])c2)C(=O)/C(=C/c2cccc([N+](=O)[O-])c2)C1,19*,-9,-4,0,2,2,·,·
O=C(O)c1ccc(N/N=C/c2ccnc3ccccc23)cc1,6,2,5,0,·,·,·,·
Cc1ccc2c(c1)C(=O)CC(c1ccccc1)S2 (centres undefined),3,-6,0,1,·,·,·,·
COC(=O)c1cc2c(c3c4cc(OC)ccc4n(S(=O)(=O)c4ccc(OC)cc4)c13)C(=O)N(C1CCCCC1)C2,·,·,·,0,·,·,·,·
SMILES,PKA-R2B activ,MsrA act,PKA-R1A activ,MsrA inh,R2B FP artifact,PKA-R2B act conf,R1A FP artifact,PKA-R1A act conf
COc1ccc(C(=O)Nc2ccc3c(c2)C(=O)NC3=O)cc1,-1,-6,-1,0,·,·,·,·
CCOc1ccccc1CN1CCNC(=O)C1CC(=O)NCc1cc(C)n(C)n1 (centres undefined),-6,3,-1,1,·,·,·,·
Cc1cc(C)c(S(=O)(=O)Cc2ccccc2)c(=O)[nH]1,-4,-13,21*,-1,·,·,6,5
COc1cc2c(cc1OC)CN(C(=O)C(CCSC)NS(=O)(=O)c1ccc(C)cc1)CC2 (centres undefined),-10,-2,20*,1,·,·,-1,-2
CC1=[N+](C)c2ccc3ccccc3c2C1(C)C,19*,-4,14,-1,7,12,·,·
CCCc1cc(=O)n2[nH]c(NCc3c(F)cccc3Cl)nc2n1,32*,-14,33*,1,27*,20*,27*,28*
O=C(CN1CCOCC1)Nc1ccc([N+](=O)[O-])cc1Br,-5,-2,-7,1,·,·,·,·
COc1cc(-c2csc(C)n2)ccc1O,-5,-3,5,-2,·,·,·,·
Nc1ncnc2c1nc(Sc1ccc(Cl)cc1)n2[C@@H]1O[C@@H]2COP(=O)(O)O[C@H]2[C@H]1O,106*,-1,107*,1,4,101*,4,106*
Fc1ccccc1-c1ccc(/C=N/Nc2nc3ccccc3[nH]2)o1,-13,-2,-1,2,·,·,·,·
CCCC(=O)Nc1ncnc2c1ncn2[C@@H]1O[C@@H]2COP(=O)(O)O[C@H]2[C@H]1OC(=O)CCC,33*,-1,41*,0,-1,34*,-1,37*
Cc1cc(N(CCO)CCO)nc(-n2nc(C)cc2C)n1,-1,-3,-2,2,·,·,·,·
Cc1cc(=O)n2[nH]c(NCc3ccccc3F)nc2n1,36*,-4,30*,0,34*,31*,34*,35*
NC(=O)CSc1nc2ccccc2n1-c1ccccc1,-5,-7,-19,0,·,·,·,·
CC1CCCCN1C(=O)COC(=O)c1cc([N+](=O)[O-])ccc1N (centres undefined),-5,-2,-7,1,·,·,·,·
CCCN(C)C[C@@H]1Oc2ncc(Br)cc2C(=O)N([C@@H](C)CO)C[C@H]1C,20*,-6,3,0,5,3,·,·
O=C(Nc1ccc(Cl)cc1)OC[C@@H]1CSCCS(=O)(=O)N1,·,·,·,1,·,·,·,·

# Bioassay records (PubChem)
